# Where “and” joins values, the source holds several entries; their conditions need not be identical. Equal values may be shown once. Values without a mark were called inactive. Records with an inconclusive call do not appear. Entries that show only a call come without a potency. Calls of active or inactive are those of the source. Unless noted, the call rests on the fitted dose curve; in most records, active means well fitted curve in the direction sought with a large enough effect in the repeat runs; inconclusive means weak or mixed curves; inactive means flat fitted curve, though single readings scatter.
# Legend:
# [1] = qHTS assay to test for compound auto fluorescence at 535 nm (green) in HEK293 cells (AID 720680)
# [2] = qHTS assay to test for compound auto fluorescence at 460 nm (blue) in HEK293 cell free culture (AID 720681)
# Procedure, shortened: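 Compounds were added to cell-free DMEM with 10% FBS and fluorescence read directly. The blue channel used 405 nm excitation and 460 nm emission, with triamterene as the reference fluorophore.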
# [3] = qHTS assay to test for compound auto fluorescence at 535 nm (green) in HEK293 cell free culture (AID 720682)
# Procedure, shortened: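 Compounds were pin-transferred into cell-free DMEM with 10% FBS, and green fluorescence was read at excitation 485 nm and emission 535 nm. Intensities were expressed as fluorescein-equivalent values.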
# [4] = qHTS assay to test for compound auto fluorescence at 590 nm (red) in HEK293 cell free culture (AID 720683)
# Procedure, shortened: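 Cell-free wells of DMEM with 10% FBS received compound, and intrinsic fluorescence was read at excitation/emission 540/590 nm. Values expressed as equivalence to Rose Bengal sodium.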
# [5] = qHTS assay to test for compound auto fluorescence at 590 nm (red) in HepG2 cell free culture (AID 720684)
# Procedure, shortened: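 Rose Bengal sodium served as the reference for red signal. Test compounds were dispensed into serum-containing MEM (10% FBS) without cells, and plates were read at 540/590 nm.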
# [6] = qHTS assay to test for compound auto fluorescence at 460 nm (blue) in HepG2 cell free culture (AID 720685)
# Procedure, shortened: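 Cell-free plates of MEM plus 10% FBS received 23 nL compound or DMSO vehicle; blue-channel (405/460 nm) intensity scored against triamterene as reference fluorophore.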
# [7] = qHTS assay to test for compound auto fluorescence at 535 nm (green) in HepG2 cell free culture (AID 720686)
# [8] = qHTS assay to test for compound auto fluorescence at 460 nm (blue) in HepG2 cells (AID 720687)
# Procedure, shortened: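 HepG2 cells in MEM with 10% FBS, attached overnight at 37 C, were exposed to compound or DMSO for 1 hr at 37 C, 5% CO2. Blue fluorescence was read at 405/460 nm, with triamterene as reference fluorophore.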
# [9] = target: Glucocorticoid receptor (Homo sapiens) (UniProt P04150); test: qHTS assay to identify small molecule agonists of the glucocorticoid receptor (GR) signaling pathway (AID 720691; active means well fitted activation curve with a large enough effect in the signal ratio in the repeat runs, not every such curve was filed as active; the % refers to the signal ratio)
# Procedure, shortened: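 Cells: GR-bla HeLa, endogenous GR with stably integrated GRE-beta-lactamase reporter. Treatment 18 h, 37 C, compounds delivered in DMSO. Detection via LiveBLAzer B/G FRET substrate, 2 h RT, fluorescence intensity.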
# [10] = target: Glucocorticoid receptor (Homo sapiens) (UniProt P04150); test: qHTS assay to identify small molecule antagonists of the glucocorticoid receptor (GR) signaling pathway (AID 720692; active means well fitted inhibition curve with a large enough effect in the signal ratio in the repeat runs, not every such curve was filed as active; the % refers to the signal ratio; further: potency means the concentration at half of the fitted maximal effect)
# Procedure, shortened: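 Quantitative HTS in antagonist format: HeLa cells expressing endogenous GR and a stably integrated GRE-bla reporter, stimulated with 5 nM dexamethasone (final) alongside test compounds for 18 h.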
# Glucocorticoid receptor (Homo sapiens), sequence (P04150 whole entry, looked up): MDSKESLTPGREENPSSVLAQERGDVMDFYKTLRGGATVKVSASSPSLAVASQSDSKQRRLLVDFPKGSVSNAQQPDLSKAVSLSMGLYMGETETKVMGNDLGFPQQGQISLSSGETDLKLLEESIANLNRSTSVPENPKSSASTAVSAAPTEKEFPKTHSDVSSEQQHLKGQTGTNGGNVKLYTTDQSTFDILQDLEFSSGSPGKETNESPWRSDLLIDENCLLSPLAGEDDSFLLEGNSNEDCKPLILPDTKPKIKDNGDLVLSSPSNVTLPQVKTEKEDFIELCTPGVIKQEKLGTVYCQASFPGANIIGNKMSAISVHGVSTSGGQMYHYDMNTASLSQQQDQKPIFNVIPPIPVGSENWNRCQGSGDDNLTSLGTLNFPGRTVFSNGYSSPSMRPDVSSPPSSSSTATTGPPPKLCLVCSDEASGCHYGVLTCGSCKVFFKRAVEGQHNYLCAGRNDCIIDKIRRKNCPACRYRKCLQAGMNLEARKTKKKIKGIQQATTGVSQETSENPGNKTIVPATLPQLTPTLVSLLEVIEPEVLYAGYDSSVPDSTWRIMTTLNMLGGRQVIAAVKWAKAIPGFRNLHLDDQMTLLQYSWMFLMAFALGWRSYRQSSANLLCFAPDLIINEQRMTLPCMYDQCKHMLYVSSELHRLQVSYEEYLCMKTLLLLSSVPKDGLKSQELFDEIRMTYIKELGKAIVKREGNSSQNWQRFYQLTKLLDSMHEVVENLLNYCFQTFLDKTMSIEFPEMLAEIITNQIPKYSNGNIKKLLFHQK
Compound,outcome [1],outcome [2],outcome [3],outcome [4],outcome [5],outcome [6],outcome [7],outcome [8],outcome [9],Potency [10],"fluorescence, % of fluorescein [1]","fluorescence, % of fluorescent control [2]",activity change [3],"fluorescence, % of fluorescent control [4]","fluorescence, % of Rose Bengal [5]","fluorescence, % of fluorescent control [6]","fluorescence, % of fluorescein control [7]","fluorescence, % of fluorescent control [8]"
CNC(=O)Oc1cccc(C(C)C)c1,inactive,inactive,inactive,inactive,inactive,inactive,inactive,inactive,inactive,inactive,,,,,,,,
O=C(O)c1ccc2[nH]cc(CCCCN3CC=C(c4ccccc4)CC3)c2c1,inactive,inactive,inactive,inactive,inactive,inactive,inactive,inactive,inactive,inactive,,,,,,,,
O=C1OC(=O)C2C1C1(Cl)C(Cl)=C(Cl)C2(Cl)C1(Cl)Cl (stereo unspecified),inactive,inactive,inactive,inactive,inactive,inactive,inactive,inactive,inactive,inactive,,,,,,,,
CC(C)CC(N(C)C)C1(c2ccc(Cl)cc2)CCC1 (stereo unspecified),inactive,inactive,inactive,inactive,inactive,inactive,inactive,inactive,inactive,inactive,,,,,,,,
C#C[C@]1(O)C=C[C@H]2[C@@H]3CCC4=CC(=O)CC[C@@H]4[C@H]3CC[C@@]21CC,inactive,inactive,inactive,inactive,inactive,inactive,inactive,inactive,inactive,,,,,,,,,
CCS(=O)(=O)CCSP(=O)(OC)OC,inactive,inactive,inactive,inactive,inactive,inactive,inactive,inactive,inactive,inactive,,,,,,,,
C[C@H]1CCC[C@H](O)CCCCCc2cc(O)cc(O)c2C(=O)O1,inactive,inactive,inactive,inactive,inactive,inactive,inactive,inactive,inactive,21.3 µM (active) and 39.2 µM (active),,,,,,,,
N#Cc1c(Cl)cccc1Cl,inactive,inactive,inactive,inactive,inactive,inactive,inactive,inactive,inactive,,,,,,,,,
CN1C(=S)CN=C(c2ccccc2)c2cc(Cl)ccc21,inactive,inactive,inactive,inactive,inactive,inactive,inactive,inactive,inactive,12 µM (active),,,,,,,,
CCC1(c2ccccc2)C(=O)N=C(O)NC1=O (stereo unspecified),inactive,inactive,inactive,inactive,inactive,inactive,inactive,inactive,,,,,,,,,,
Cc1cccc(C#N)c1,inactive,inactive,inactive,inactive,inactive,inactive,inactive,inactive,inactive,inactive,,,,,,,,
CNNC,inactive,inactive,inactive,inactive,inactive,inactive,inactive,inactive,inactive,inactive,,,,,,,,
CNC(=O)N(C)c1nc2ccccc2s1,inactive,inactive,inactive,inactive,inactive,inactive,inactive,inactive,inactive,inactive,,,,,,,,
c1cc[c]([Hg][c]2ccccc2)cc1,inactive,inactive,inactive,inactive,inactive,inactive,inactive,inactive,inactive,0.347 µM (active),,,,,,,,
CCOC(=O)N(C)C(=O)CSP(=S)(OCC)OCC,inactive,inactive,inactive,inactive,inactive,inactive,inactive,inactive,inactive,inactive,,,,,,,,
CC(C)(C)C(=O)C(Oc1ccc(Cl)cc1)n1cncn1 (stereo unspecified),inactive,inactive,inactive,inactive,inactive,inactive,inactive,inactive,inactive,inactive,,,,,,,,
Cc1ncc2n1-c1ccc(Cl)cc1C(c1ccccc1F)=NC2,inactive,inactive,inactive,inactive,inactive,inactive,inactive,inactive,,16.9 µM (active),,,,,,,,
CN1C[C@@H](NS(=O)(=O)N(C)C)C[C@@H]2c3cccc4c3c(cn4C)C[C@H]21,inactive,inactive,inactive,inactive,inactive,inactive,inactive,inactive,,inactive,,,,,,,,
CCC(Cl)[N+](=O)[O-] (stereo unspecified),inactive,inactive,inactive,inactive,inactive,inactive,inactive,inactive,,inactive,,,,,,,,
O=C(CCCN1CCC(n2c(=O)[nH]c3ccccc32)CC1)c1ccc(F)cc1,,,,,,,,,,inactive,0.0703% [at 18.6 µM],0.0625% [at 18.6 µM],-0.0154% [at 18.6 µM],-0.0219% [at 18.6 µM],0.463% [at 18.6 µM],-0.0144% [at 18.6 µM],0.027% [at 18.6 µM],0.0395% [at 18.6 µM]
CCCCOC(=O)c1ccccc1N,inactive,inactive,inactive,inactive,inactive,inactive,inactive,inactive,inactive,inactive,,,,,,,,
CCS(=O)(=O)C(C)(C)S(=O)(=O)CC,inactive,inactive,inactive,inactive,inactive,inactive,inactive,inactive,,inactive,,,,,,,,
CCOP(=S)(OCC)Oc1nc(Cl)n(C(C)C)n1,inactive,inactive,inactive,inactive,inactive,inactive,inactive,inactive,inactive,inactive,,,,,,,,
COc1cc(OC)nc(NC(=O)NS(=O)(=O)c2ncccc2OCC(F)(F)F)n1,inactive,inactive,inactive,inactive,inactive,inactive,inactive,inactive,inactive,inactive,,,,,,,,
Cc1cc(C)c(C(=O)P(=O)(C(=O)c2c(C)cc(C)cc2C)c2ccccc2)c(C)c1,inactive,inactive,inactive,inactive,inactive,inactive,inactive,inactive,inactive,inactive,,,,,,,,

# — PubChem BioAssay (Tox21)
